Laboratory results reported in ChEMBL document CHEMBL4513216, “Probing the Open Global Health Chemical Diversity Library for Multistage-Active Starting Points for Next-Generation Antimalarials” (ACS Infect Dis, 2020).
Out of some 69,000 compounds screened, about 8,600 (12%) showed an effect of 50% or more. This excerpt belongs to a sample that is enriched for strong results.

System: Plasmodium berghei
Experiment: Screen against P. berghei liver stage (PbLuc), transformed with Luciferase, at 10uM
Type: functional, HepG2
Conditions: tested at 10 uM

`Cc1ccc(OCCN(C)C(=O)NC(C)c2nncn2C)cc1` (centres undefined) was tested. Which INHIBITION did it give?
Its INHIBITION is 21.5%.

Which INHIBITION does the source give for `O=C(CNC(Cn1cccn1)c1ccccc1)Nc1cnccn1` (centres undefined) here?
The INHIBITION was -12.4%.

For `CN(Cc1nccn1C)c1ccc(-c2nccn2C)nn1`, which INHIBITION is on record?
Its INHIBITION is -84.1%.

Which INHIBITION does the source give for `Cn1ccnc1C1CCN(S(=O)(=O)c2ccc3oc(=O)[nH]c3c2)CC1` here?
Its INHIBITION is 59.7%.

`CC(C)OCCCNC(=O)CN(c1ccc(F)c(F)c1)S(C)(=O)=O` was tested. Which INHIBITION did it give?
The INHIBITION was 62.3%.

How did the INHIBITION turn out when `Cc1nc(C)n(CC2CCCN2CC(=O)NCCc2ccsc2)n1` (centres undefined) was run?
The INHIBITION was 91.3%.

Which INHIBITION does the source give for `Cc1ncsc1CN1C[C@H](C(=O)NCC2CC2)[C@@H]2CCO[C@@H]2C1` here?
The INHIBITION was 24.9%.

Which INHIBITION does the source give for `CNC(=O)C1(CCCc2ccncc2)CCN1` (centres undefined) here?
Its INHIBITION is -4.82%.

Which INHIBITION does the source give for `CC(=O)Nc1cc(Br)cnc1OCC(F)(F)F` here?
Its INHIBITION is 30.3%.

Which INHIBITION does the source give for `CN(C)c1nccc(C2CCCN2S(=O)(=O)c2cn(C)cn2)n1` (centres undefined) here?
Its INHIBITION is 12.3%.

How did the INHIBITION turn out when `COc1ccc(CN2CCO[C@H]3CN(C(=O)C4CC4)CC[C@H]3C2=O)cc1` was run?
The INHIBITION was -47%.

For `Cc1nn(-c2ccccc2)cc1C(=O)N1CCCC1c1cnn(C)c1` (centres undefined), which INHIBITION is on record?
The INHIBITION was 43.3%.

How did the INHIBITION turn out when `Cc1nc(C)n(C2CCCN(C(=O)CCOCC(C)C)C2)n1` (centres undefined) was run?
The INHIBITION was 7.27%.

How did the INHIBITION turn out when `COCC(=O)N1CCc2ncc(Cn3cncn3)n2CC1` was run?
The INHIBITION was 15.9%.

How did the INHIBITION turn out when `COCCCNC(=O)c1cc(OC)c2ccoc2c1` was run?
Its INHIBITION is -25.7%.

For `CC(C)COCCNC1CCN(c2ccccn2)CC1`, which INHIBITION is on record?
Its INHIBITION is 41.4%.

For `Cc1cccc(C(=O)N(C)C2CCN(c3ccccn3)CC2)c1C`, which INHIBITION is on record?
The INHIBITION was 37.3%.

How did the INHIBITION turn out when `CC(C)CC(=O)N1CCN(C(=O)NC(C)C)CC2(CC(=O)N(C)C2)C1` (centres undefined) was run?
Its INHIBITION is 34.4%.

Which INHIBITION does the source give for `CC(C)c1nc(CN2CCC(c3ccnn3CCO)CC2)no1` here?
Its INHIBITION is 38.5%.

`CCc1csc(CNC(=O)C(CC)n2cccn2)n1` (centres undefined) was tested. Which INHIBITION did it give?
Its INHIBITION is 19.8%.

Which INHIBITION does the source give for `CC(C)Cc1cc(NC(=O)c2ccncc2)n(C)n1` here?
Its INHIBITION is 48.4%.

With `OCCOc1cc(F)ccc1NCc1cccc(F)c1F` as the compound, how does the INHIBITION read?
Its INHIBITION is 54.5%.

Which INHIBITION does the source give for `Cc1ccc(CN2CCC3(CCC(C(=O)N(C)C)O3)CC2)o1` (centres undefined) here?
The INHIBITION was -7.28%.

Which INHIBITION does the source give for `CC(=O)N1CC2(CCCN2Cc2ccc(Cl)cc2)Cc2ccccc21` (centres undefined) here?
The INHIBITION was 46.6%.

`Cc1[nH]/c(=N\C(=O)c2csc(NCC(C)C)n2)sc1C` was tested. Which INHIBITION did it give?
Its INHIBITION is 89.6%.

For `Cc1noc(C)c1CNC(=O)Nc1ccc(N2CCOC(C)C2)cc1` (centres undefined), which INHIBITION is on record?
Its INHIBITION is 5.94%.

`Cc1ccc2nc(C(=O)N(C)[C@@H]3CC[C@@H](N4CCCC4)[C@@H]3O)cn2c1` was tested. Which INHIBITION did it give?
The INHIBITION was 1.068%.

Which INHIBITION does the source give for `Cc1ncc(CNCC(C)O)c2cc(C(=O)c3ccc(Br)cc3)oc12` (centres undefined) here?
The INHIBITION was 50.5%.

With `N#Cc1cc(F)ccc1NCC1CCS(=O)(=O)CC1` as the compound, how does the INHIBITION read?
The INHIBITION was -3.26%.

`CCC[C@H]1CN(Cc2ccc(N(C)C)nc2)C[C@@H]1NS(=O)(=O)CC` was tested. Which INHIBITION did it give?
The INHIBITION was 46.6%.

For `Cc1cc(N)cc(C2CN(Cc3cc[nH]n3)CCO2)n1` (centres undefined), which INHIBITION is on record?
The INHIBITION was 0.301%.

With `Cc1n[nH]c(C)c1Sc1ccccc1NC(=O)CN1CCCC1` as the compound, how does the INHIBITION read?
The INHIBITION was 3.17%.

How did the INHIBITION turn out when `Cc1ccc(C2CN(C(=O)c3ccn(C)c(=O)c3)CCO2)nc1` (centres undefined) was run?
Its INHIBITION is 44.8%.

`CS(=O)(=O)Nc1ccc2c(c1)NC(=O)CC2c1cnn2cccnc12` (centres undefined) was tested. Which INHIBITION did it give?
The INHIBITION was -27.5%.

How did the INHIBITION turn out when `CCn1ccnc1CN1CCCC(CO)(Cc2cccc(OC)c2)C1` (centres undefined) was run?
The INHIBITION was 23.7%.

`CC(C)(C)n1cc(NCc2cscn2)cn1` was tested. Which INHIBITION did it give?
The INHIBITION was 29.4%.

`CCc1ccc(C(=O)N2CCC(Nc3ccc(C)nn3)CC2)o1` was tested. Which INHIBITION did it give?
Its INHIBITION is 33.8%.

`CCNc1cc2c(nn1)CCN(C(=O)c1ccsc1)C2` was tested. Which INHIBITION did it give?
Its INHIBITION is 37.8%.

For `CC(C)(C)n1ncc2c1CCCC2NCc1ccc2c(c1)OCCO2` (centres undefined), which INHIBITION is on record?
Its INHIBITION is 93.1%.

`COc1ccc2c(C(=O)N(C)C)cc(-c3cnc(N)nc3)nc2c1` was tested. Which INHIBITION did it give?
Its INHIBITION is 15.7%.

With `CS(=O)(=O)N1CCOCC2(CN(Cc3ccsc3)CCO2)C1` (centres undefined) as the compound, how does the INHIBITION read?
Its INHIBITION is 0.139%.

Which INHIBITION does the source give for `COCC(=O)NC(C)Cc1cccc(Br)c1` (centres undefined) here?
The INHIBITION was 14.7%.

With `CCC(C)Oc1ccc(CNCCNS(C)(=O)=O)cc1Cl` (centres undefined) as the compound, how does the INHIBITION read?
The INHIBITION was 60.2%.

How did the INHIBITION turn out when `Cc1ccc(-c2cc(C3=NC(=CN4CCN(C)CC4)NO3)[nH]n2)cc1` was run?
The INHIBITION was 41.8%.

With `CCOC1COC2(CCN(Cc3ccc(F)cc3)CC2)C1` (centres undefined) as the compound, how does the INHIBITION read?
The INHIBITION was -24.5%.

How did the INHIBITION turn out when `Cc1ccsc1CN1CCn2c(COc3cccnc3)cnc2C1C` (centres undefined) was run?
The INHIBITION was 65.7%.

How did the INHIBITION turn out when `O=C(c1cncc(F)c1)N1CCC(c2ncc[nH]2)CC1` was run?
The INHIBITION was 31.2%.

How did the INHIBITION turn out when `COCCN1CCO[C@H]2CN(C(=O)c3ccncc3F)C[C@H]21` was run?
The INHIBITION was -52.3%.

With `COc1cc2ccccc2cc1C(=O)N1CCCC(c2nncn2C)C1` (centres undefined) as the compound, how does the INHIBITION read?
The INHIBITION was -8.11%.

With `CN(Cc1ccc(C2CC(=O)Nc3n[nH]cc32)o1)S(C)(=O)=O` (centres undefined) as the compound, how does the INHIBITION read?
Its INHIBITION is -38.1%.

For `Cc1ccc(CN2CCOCS2(=O)=O)cc1F`, which INHIBITION is on record?
The INHIBITION was 38%.

Which INHIBITION does the source give for `CCCC(C)N(C)C(=O)c1nc(S(C)(=O)=O)n2ccccc12` (centres undefined) here?
Its INHIBITION is -8.95%.

Which INHIBITION does the source give for `CCOc1cc(=O)n2c(c1C(=O)OCc1ccc(C)cc1)CCCC2` here?
The INHIBITION was 32.2%.

For `CCN(Cc1ccc(Cl)c(Cl)c1)C(=O)CCn1cncn1`, which INHIBITION is on record?
The INHIBITION was 19.3%.

Which INHIBITION does the source give for `O=S(=O)(Cc1ccon1)N1CCN(c2ccncc2Cl)CC1` here?
The INHIBITION was 38.9%.

How did the INHIBITION turn out when `Cc1ccc(-c2nc(CN3CCCCC3Cn3cncn3)no2)cc1` (centres undefined) was run?
The INHIBITION was 21.5%.

`CSC(C)(C)CNC(=O)NC1CCC1` was tested. Which INHIBITION did it give?
The INHIBITION was 34.6%.

With `CC(C)(C)c1cn(C2CCN(C(=O)c3cnccn3)CC2)nn1` as the compound, how does the INHIBITION read?
The INHIBITION was 61.1%.

`OC1(Cn2ccc3ncccc32)CCN(Cc2cc(F)cc(F)c2)CC1` was tested. Which INHIBITION did it give?
The INHIBITION was 54.4%.

For `c1csc(CN2CCCN(c3ncnc4[nH]ccc34)CC2)c1`, which INHIBITION is on record?
Its INHIBITION is 38.4%.

How did the INHIBITION turn out when `CCc1ccc(C2c3nc[nH]c3CCN2Cc2nccn2CC)nc1` (centres undefined) was run?
The INHIBITION was 29.3%.

With `CN1CCC2(CCN(c3ncc(F)cn3)CC2)C1=O` as the compound, how does the INHIBITION read?
The INHIBITION was 30.5%.

With `Cc1cc(C(N)=O)ccc1NC(=O)c1nc(N2CCCC2)ncc1Cl` as the compound, how does the INHIBITION read?
Its INHIBITION is 20.1%.

`O=S(=O)(C1CC1)N1CCO[C@H]2[C@@H](Oc3cccnc3)CC[C@@H]21` was tested. Which INHIBITION did it give?
The INHIBITION was 37.1%.

For `OC1(CN(Cc2cccnc2)C2CCCCC2)CNCCOC1` (centres undefined), which INHIBITION is on record?
The INHIBITION was 41.8%.

Which INHIBITION does the source give for `CCN(CC)CCCNc1nc(C)nc2c1CCN(C)C2` here?
Its INHIBITION is 5.185%.

With `CSc1ccc(CN(C)Cc2noc(C(C)(C)C)n2)cc1` as the compound, how does the INHIBITION read?
The INHIBITION was 56.9%.

`CC(C)c1cc(C(=O)N2CCCC(n3cncn3)C2)n[nH]1` (centres undefined) was tested. Which INHIBITION did it give?
The INHIBITION was 15.6%.

How did the INHIBITION turn out when `COc1cc(N(C)CCCn2nc(C)cc2C)ncn1` was run?
Its INHIBITION is 14.3%.
